Assay results published in PubChem BioAssay (NCATS).
Records with an inconclusive call do not appear. Unless noted, calls follow the shape of the dose curve; as a rule, active = well fitted curve in either direction with a large enough effect (not every such curve was filed as active); inconclusive = small, poorly fitted or top-dose-only effect, or another doubt; inactive = flat fitted curve, though single readings scatter.

Legend:
[1] = AP1 Signaling Pathway (AID 357); details: ME-180 AP-1-bla reporter, EGF-induced, beta-lactamase ratio, 5 h; at 17.2 µM (top of the series) unless noted;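 also: ME-180 reporter cells stimulated with EGF at its EC50 level; % is scaled to controls: 0 for no effect and ±100 for the full control effect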
Method in brief: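 Read-out was the 460nm/530nm emission ratio (excitation 405nm) after CCF4 loading for 2.5 hours at room temperature. Cells carried an AP-1-driven beta-lactamase reporter, were stimulated with EC50 EGF plus compound for 5 hours, and AC50 values came from titrations.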

[2] = NFAT Signaling Pathway (AID 444); details: Jurkat NFAT-bla M1, carbachol, beta-lactamase ratio, 5 h; at 17.2 µM (top of the series) unless noted;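 also: carbachol stimulus at about its EC50 of 1 µM final; % is scaled to controls: 0 for no effect and ±100 for the full control effect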
Method in brief: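 Jurkat cells with NFAT-driven β-lactamase reporter and co-expressed M1 receptor, stimulated with carbachol (final 1 uM, ~EC50), compound titration, 5 h at 37 °C. CCF4 loaded 1 h at RT; 460/530 nm ratio gave %activity and AC50.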

[3] = Stat Signaling Pathway (AID 446); details: ME-180 (cervical carcinoma) SIE beta-lactamase reporter, IL-6 stimulated, 5 h; at 17.2 µM (top of the series) unless noted;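 also: ME-180 cervical cancer cells given 40 pM IL-6 alongside compound; SIE-controlled beta-lactamase reporter measured as 460/530 nm FRET emission ratio; % is scaled to controls: 0 for no effect and ±100 for the full control effect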
Method in brief: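 Compound effects on IL-6-induced STAT reporter activity were measured in ME-180 cells. After overnight culture, cells were co-treated with 40 pM IL-6 for 5 hrs before beta-lactamase substrate loading at room temperature.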

[4] = molecular target: Glucocorticoid receptor (Homo sapiens) (UniProt P04150); assay: GR-GFP Redistribution (AID 450;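 active = compounds whose dose series gives a full or clear partial fitted curve of increased nuclear translocation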; also: potency is read from the fitted curve at half-maximal effect)
Chain of Glucocorticoid receptor (Homo sapiens) (P04150 whole entry, looked up): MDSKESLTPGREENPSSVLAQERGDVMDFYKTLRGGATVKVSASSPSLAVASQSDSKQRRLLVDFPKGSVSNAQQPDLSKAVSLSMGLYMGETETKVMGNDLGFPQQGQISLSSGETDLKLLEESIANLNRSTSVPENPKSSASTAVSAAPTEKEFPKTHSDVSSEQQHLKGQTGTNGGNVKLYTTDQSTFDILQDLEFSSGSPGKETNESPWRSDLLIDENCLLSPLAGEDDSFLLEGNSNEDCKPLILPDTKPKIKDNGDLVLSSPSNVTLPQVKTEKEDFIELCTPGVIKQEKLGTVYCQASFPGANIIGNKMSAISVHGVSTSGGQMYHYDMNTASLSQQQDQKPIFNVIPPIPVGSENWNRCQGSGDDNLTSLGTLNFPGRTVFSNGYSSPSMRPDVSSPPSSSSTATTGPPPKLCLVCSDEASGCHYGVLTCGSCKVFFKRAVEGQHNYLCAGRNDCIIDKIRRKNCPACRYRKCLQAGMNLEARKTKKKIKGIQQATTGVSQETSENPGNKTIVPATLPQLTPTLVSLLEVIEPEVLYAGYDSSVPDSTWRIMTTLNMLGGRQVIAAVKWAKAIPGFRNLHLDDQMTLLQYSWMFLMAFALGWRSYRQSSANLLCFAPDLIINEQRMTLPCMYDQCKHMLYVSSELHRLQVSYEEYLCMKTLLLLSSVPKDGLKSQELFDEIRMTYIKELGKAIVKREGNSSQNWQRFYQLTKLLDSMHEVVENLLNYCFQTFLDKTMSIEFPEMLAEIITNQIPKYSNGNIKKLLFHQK

CC(C)CCOc1ccc(Cl)cc1CN1CCOCC1
inactive: activity change, negative = inhibition [1] 26.6% | activity change, negative = inhibition [2] 5.23% | activity, negative = inhibition [3] 9.43% | Potency [4] > 20.6 µM

CCN(CC)C(=O)CSC1=C(C#N)C(c2ccco2)C(C(=O)OCCOC)=C(C)N1 (stereo not given)
inactive: activity change, negative = inhibition [1] -10.6% | activity change, negative = inhibition [2] -0.498% | activity, negative = inhibition [3] 2.75% | Potency [4] > 20.6 µM

CCOC(=O)c1ccc(NC(=O)COc2ccccc2OC)cc1
inactive: activity change, negative = inhibition [1] -16.3% | activity change, negative = inhibition [2] 0.388% | activity, negative = inhibition [3] 2.17% | Potency [4] > 20.6 µM

C/C(NC(=O)c1cccs1)=C1\C(=O)C[C@@H]2[C@H]1C2(C)C
inactive: activity change, negative = inhibition [1] -9.31% | activity change, negative = inhibition [2] -25.4% | activity, negative = inhibition [3] -12.2% | Potency [4] > 20.6 µM

N#Cc1c(N2CCOCC2)nc(-c2ccco2)c2c1CCCC2
inactive: activity change, negative = inhibition [1] 2.51% | activity change, negative = inhibition [2] 4.52% | activity, negative = inhibition [3] 4.59% | Potency [4] > 20.6 µM

CCOP(=O)(c1ccccc1)C1(C#N)CCCC1 (stereo not given)
inactive: activity change, negative = inhibition [1] 8.95% | activity change, negative = inhibition [2] 7.44% | activity, negative = inhibition [3] 7.92% | Potency [4] > 20.6 µM

CN(C)CCCNCCCCNC(=O)/C=N/O
inactive: activity change, negative = inhibition [1] 5.81% | activity change, negative = inhibition [2] 11.9% | activity, negative = inhibition [3] -0.521% | Potency [4] > 20.6 µM

COC(=O)c1ccccc1N1C(=O)[C@@H]2C(c3ccc(Br)cc3)=NO[C@@H]2C1=O
inactive: activity change, negative = inhibition [1] 11.9% | activity change, negative = inhibition [2] 19.8% | activity, negative = inhibition [3] 7.92% | Potency [4] > 20.6 µM

CCCOc1ccc(N2C(=O)CC(N(CCC)C(=O)CCC(=O)O)C2=O)cc1 (stereo not given)
inactive: activity change, negative = inhibition [1] 3.59% | activity change, negative = inhibition [2] 18.7% | activity, negative = inhibition [3] 6.31% | Potency [4] > 20.6 µM

COc1cccc(COc2nc3c(c(=O)n(C)c(=O)n3C)n2C)c1
inactive: activity change, negative = inhibition [1] -9.75% | activity change, negative = inhibition [2] 12.8% | activity, negative = inhibition [3] -3.58% | Potency [4] > 20.6 µM

COc1cccc(-c2nnc3sc(-c4ccco4)nn23)c1
inactive: activity change, negative = inhibition [1] -6.59% | activity change, negative = inhibition [2] 7.27% | activity, negative = inhibition [3] -1.01% | Potency [4] > 20.6 µM

O=C1C=C(O)CC(c2ccc(Cl)c(Cl)c2)C1 (stereo not given)
inactive: activity change, negative = inhibition [1] 7.55% | activity change, negative = inhibition [2] -10.9% | activity, negative = inhibition [3] -4.42% | Potency [4] > 20.6 µM

COc1ccccc1-n1c(=O)c2c3c(sc2n2c(SC(C)C)nnc12)CCC3
inactive: activity change, negative = inhibition [1] -5.57% | activity change, negative = inhibition [2] -27.1% | activity, negative = inhibition [3] 10.5% | Potency [4] > 20.6 µM

Cc1cccc(C)c1NC(=O)CSCC(=O)c1ccc(O)c(O)c1
inactive: activity change, negative = inhibition [1] -12.4% | activity change, negative = inhibition [2] 22.8% | activity, negative = inhibition [3] -19.4% | Potency [4] > 20.6 µM

CC(C)COc1nc2ccccc2nc1C(C#N)C(=O)NC1CCCCC1 (stereo not given)
inactive: activity change, negative = inhibition [1] -1.14% | activity change, negative = inhibition [2] 0.574% | activity, negative = inhibition [3] 5.36% | Potency [4] > 20.6 µM

COc1cccc(NC(=O)CC2SC(=Nc3ccccc3)NC2=O)c1 (stereo not given)
inactive: activity change, negative = inhibition [1] -10.5% | activity change, negative = inhibition [2] 2.42% | activity, negative = inhibition [3] -17.8% | Potency [4] > 20.6 µM

Cc1cccc(C)c1OCC(O)CNS(=O)(=O)c1ccccc1C(=O)N1CCOCC1 (stereo not given)
inactive: activity change, negative = inhibition [1] -8.76% | activity change, negative = inhibition [2] 9% | activity, negative = inhibition [3] 3.91% | Potency [4] > 20.6 µM

CCn1nc(NC(=O)c2cccnc2)c2cc3ccccc3nc21
inactive: activity change, negative = inhibition [1] -12.7% | activity change, negative = inhibition [2] 9.22% | activity, negative = inhibition [3] -4.62% | Potency [4] > 20.6 µM

Cn1c(=O)c2c(nc(N3CCN(Cc4ccccc4)CC3)n2CC(=O)c2ccccc2)n(C)c1=O
inactive: activity change, negative = inhibition [1] -9.66% | activity change, negative = inhibition [2] -8.82% | activity, negative = inhibition [3] 0.621% | Potency [4] > 20.6 µM

O=C(c1ccco1)N1CCN(CCOCCOc2cccc3ccccc23)CC1
inactive: activity change, negative = inhibition [1] 1.08% | activity change, negative = inhibition [2] -2.55% | activity, negative = inhibition [3] -10% | Potency [4] > 20.6 µM

Clc1ccc(-n2ncc3c(NCc4ccco4)ncnc32)cc1
inactive: activity change, negative = inhibition [1] -19.6% | activity change, negative = inhibition [2] 1.57% | activity, negative = inhibition [3] -20.9% | Potency [4] > 20.6 µM

CC1(C)Cc2c(sc3nc(SCC(=O)NCc4ccco4)n(-c4ccccc4)c(=O)c23)CS1
inactive: activity change, negative = inhibition [1] -19.4% | activity change, negative = inhibition [2] -13.9% | activity, negative = inhibition [3] -26.5% | Potency [4] > 20.6 µM

CCCOc1ccc(/C(O)=C2/C(=O)C(=O)N(CCCN3CCOCC3)C2c2ccncc2)cc1 (stereo not given)
inactive: activity change, negative = inhibition [1] -5.76% | activity change, negative = inhibition [2] 16.4% | activity, negative = inhibition [3] 5.77% | Potency [4] > 20.6 µM

CCCCOC(=O)CCc1nc2ccccc2[nH]1
inactive: activity change, negative = inhibition [1] 5.71% | activity change, negative = inhibition [2] -0.459% | activity, negative = inhibition [3] 6.02% | Potency [4] > 20.6 µM

N#C/C(C(=O)N1CCOCC1)=C1/SC(Cc2ccccc2)C(=O)N1c1ccccc1 (stereo not given)
inactive: activity change, negative = inhibition [1] 6.74% | activity change, negative = inhibition [2] -2.77% | activity, negative = inhibition [3] -8.3% | Potency [4] > 20.6 µM
